{
  "source": "PubChem BioAssay (EPA / NIEHS)",
  "note": "Values joined by “and” are separate entries in the source; they are usually repeats but may differ in a detail not shown here. Equal values may be shown once. Active and inactive are the calls of the source. The calls were made as follows: active = hit-call score of the fitted dose curve at least 0.9, where 1 is the maximum; inactive = score below 0.9.",
  "data": [
    {"read-out": "Interferon-gamma inducible Protein 10 (IP10), CXCL10 (gene 3627)", "assay": "BSK_hDFCGF_IP10: BioMAP Diversity Plus: hDFCGF Assay for Interferon-gamma inducible Protein 10 (IP10) Biomarker Activity (AID 2283053)", "details": "primary human foreskin fibroblasts; actives raise or lower the signal", "method": "BSK_hDFCGF is a cell-based, multiplexed-readout assay that uses foreskin fibroblast, a human skin primary cell, with measurements taken at 24 hours after chemical dosing in a 96-well plate.BSK_hDFCGF_IP10 is an assay component measured in the BSK_hDFCGF assay. It measures IP-10 antibody related to regulation of gene expression using ELISA technology.Data from the assay component BSK_hDFCGF_IP10 was analyzed into 1 assay endpoint. This assay endpoint, BSK_hDFCGF_IP10, was analyzed with bidirectional fitting relative to DMSO as the negative control and baseline of activity. Using a type of binding reporter, gain or loss-of-signal activity can be used to understand changes in the signaling as they relate to the gene CXCL10. Furthermore, this assay endpoint can be referred to as a primary readout, because this assay has produced multiple assay endpoints where this one serves a signaling function. To generalize the intended target to other relatable targets, this assay endpoint is annotated to the cytokine intended target family, where the subfamily is chemotactic factor.\nThe levels of cell surface (or secreted, indicated by the prefix \"s\") biomarker endpoints were measured by ELISA. Overt cytotoxicity to cells in confluent adherent cultures (all systems other than the BT system) was assessed by measuring total protein levels using sulforhodamine B (SRB) staining in parallel cultures at the time of biomarker measurements, indicated as SRB endpoints. For proliferation assays for adherent cell types, individual cell types are cultured at sub-confluence and relative cell numbers quantified by SRB staining at time points optimized for each system (48 h: 3C and CASM3C systems; 72 h: BT and HDF3CGF systems; 96 h: SAg system). SRB was performed by staining cells with 0.1% SRB after fixation with 10% TCA and reading wells at 560 nm.Viability and proliferation of PBMC (T cells) was quantified by Alamar Blue reduction for the SAg and BT systems. For PBMC viability (referred to as PBMC Cytotoxicity within the assay endpoint names), cells were plated (75,000/well in a 96-well plate) and then chemical samples added for 1 h before addition of activators, SEB and TSST-1 (20 ng/mL final concentration each). Cells were incubated for 90 h. Then, Alamar Blue (20 uL/well) (Invitrogen, Cat DAL1100) was added for 6 h, and the plates were read with a fluorescence microplate reader at 546/580 nm (excitation/emission). For PBMC proliferation, cells were plated and activated as above but incubated for only 16 h prior to addition of Alamar Blue. Plates were read after 6 h.", "values": [
      {"smiles": "O=C1C(Cl)=C(Cl)C(=O)C(Cl)=C1Cl", "AC50": "20 µM (active)"},
      {"smiles": "O=c1c2ccccc2c(=O)c2c1cc(Cl)c1[nH]c3c([nH]c12)c(Cl)cc1c(=O)c2ccccc2c(=O)c13", "AC50": "29 µM (active)"},
      {"smiles": "CNC(=O)Oc1cc(C)c(SC)c(C)c1", "outcome": "inactive"},
      {"smiles": "CC(C)CCCCCCCOC(=O)c1ccccc1C(=O)OCCCCCCCC(C)C", "outcome": "inactive"},
      {"smiles": "CC(C)(c1cc(Cl)c(O)c(Cl)c1)c1cc(Cl)c(O)c(Cl)c1", "AC50": "11.5 µM (active)"},
      {"smiles": "CC(=O)/C=C/c1ccccc1", "outcome": "inactive"},
      {"smiles": "CC(C)(C)C(O)C(Oc1ccc(-c2ccccc2)cc1)n1cncn1", "note": "(stereo not drawn)", "outcome": "inactive"},
      {"smiles": "[Cd+2].[Cl-].[Cl-]", "AC50": "15.9 µM (active) and 13.5 µM (active)"},
      {"smiles": "COC(C)(C)CCC[C@H](C)C/C=C/C(C)=C/C(=O)OC(C)C", "AC50": "33.7 µM (active)"},
      {"smiles": "Oc1ccc(C2(c3ccc(O)cc3)c3ccccc3-c3ccccc32)cc1", "AC50": "2.87 µM (active) and 2.53 µM (active)"},
      {"smiles": "CCc1cc(C)cc(CC)c1-c1c(OC(=O)C(C)(C)C)n2n(c1=O)CCOCC2", "outcome": "inactive"},
      {"smiles": "CC(C)CCCCCCCOP(=O)(Oc1ccccc1)Oc1ccccc1", "AC50": "9.26 µM (active)"},
      {"smiles": "Nc1ccc(-c2ccc(N)c(N)c2)cc1N", "outcome": "inactive"},
      {"smiles": "CCCOC(=O)c1ccccc1C(=O)OCCC", "outcome": "inactive"},
      {"smiles": "O=c1[nH]c(Cl)c(Cl)cc1Cl", "outcome": "inactive"},
      {"smiles": "COc1ccc(CO)cc1", "outcome": "inactive"},
      {"smiles": "Oc1cc(Cl)ccc1Cl", "outcome": "inactive"},
      {"smiles": "O=P1(NCCCl)OCCCN1CCCl", "note": "(stereo not drawn)", "outcome": "inactive"},
      {"smiles": "O=[N+]([O-])O", "outcome": "inactive"},
      {"smiles": "O=C(O)CCCc1ccc(N(CCCl)CCCl)cc1", "outcome": "inactive"},
      {"smiles": "O=[N+]([O-])c1ccc(Cl)cc1", "outcome": "inactive"},
      {"smiles": "CC(C)COP(=O)(OCC(C)C)OCC(C)C", "outcome": "inactive"},
      {"smiles": "CCC(C)c1cc([N+](=O)[O-])cc([N+](=O)[O-])c1OC(=O)C=C(C)C", "note": "(stereo not drawn)", "AC50": "7.21 µM (active)"},
      {"smiles": "C=CC(=O)OCC(CC)CCCC", "note": "(stereo not drawn)", "AC50": "27.6 µM (active)"},
      {"smiles": "CCCC[N+](CCCC)(CCCC)CCCC", "outcome": "inactive"},
      {"smiles": "COCC(=O)N(c1c(C)cccc1C)N1CCOC1=O", "outcome": "inactive"},
      {"smiles": "C=CCN(CC=C)C(=O)C(Cl)Cl", "outcome": "inactive"},
      {"smiles": "CCCCCCCCCCCC#N", "AC50": "28.8 µM (active)"},
      {"smiles": "N#CCCCCC#N", "outcome": "inactive"},
      {"smiles": "c1ccc(Nc2ccc3ccccc3c2)cc1", "AC50": "36.2 µM (active)"},
      {"smiles": "O=S(=O)(c1ccccc1)c1ccccc1", "outcome": "inactive"},
      {"smiles": "O=[N+]([O-])C=Cc1ccccc1", "AC50": "2.63 µM (active)"},
      {"smiles": "CC1(C)[C@H](C(=O)O[C@H](C#N)c2cccc(Oc3ccccc3)c2)[C@@H]1C=C(Br)Br", "outcome": "inactive"},
      {"smiles": "CC(C)(C)C(=O)CCl", "outcome": "inactive"},
      {"smiles": "Cc1ccc(OP(=O)(Oc2ccc(C)cc2)Oc2ccc(C)cc2)cc1", "note": "(tested in a mixture with another compound)", "outcome": "inactive"},
      {"smiles": "O=C(CCl)c1ccccc1", "AC50": "4.64 µM (active)"},
      {"smiles": "Clc1ccc(-c2ccccc2)cc1", "outcome": "inactive"},
      {"smiles": "O=C1C=CC(=O)C=C1", "AC50": "16.8 µM (active) and 23.7 µM (active)"}
    ]}
  ]
}
